Pf growth 96h = inhibits malaria parasite growth, 96 h; actives 6.9% (n = 320,000); P. falciparum luciferase reporter growth, 96 h; Potency, µM (series often up to 28.7 µM), hits mostly inhibitors
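Infected RBCs, 2% Hct / 0.05% parasitemia final; luciferase-reporter P. falciparum; cpd 96 h, 37 C, 5% CO2; luciferase detection reagent; luminescence.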
Giardia FBPA inh-1 = Giardia lamblia aldolase inhibition. A8B2U2. purified Giardia FBPA. Potency, µM (series often up to 59.6 µM), actives largely listed as inhibitors. actives 0.71% (n = 290,000). AID 2451; also: nearly all actives have a fitted effect of over 55% in size
Target sequence (A8B2U2 whole entry, looked up): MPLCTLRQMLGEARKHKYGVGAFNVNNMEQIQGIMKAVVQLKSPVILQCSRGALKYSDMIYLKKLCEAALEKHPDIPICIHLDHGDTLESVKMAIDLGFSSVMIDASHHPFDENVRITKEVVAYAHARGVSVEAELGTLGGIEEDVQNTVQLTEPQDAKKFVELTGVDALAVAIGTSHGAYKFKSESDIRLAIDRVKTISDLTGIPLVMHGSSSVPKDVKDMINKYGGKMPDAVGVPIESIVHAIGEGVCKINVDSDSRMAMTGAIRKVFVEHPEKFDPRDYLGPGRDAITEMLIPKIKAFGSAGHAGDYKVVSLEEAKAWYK
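Giardia FBPA (40 nM reagent) was preincubated 10 min at RT with compound (up to 57.5 uM final), then substrate plus GAPDH/TPI/NAD/arsenate coupling system with diaphorase/resazurin was added; resorufin fluorescence (525/598 nm) was read after 20 min.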
Pf growth 48h = inhibits P. falciparum growth in the first generation, 48 h. P. falciparum luciferase growth in erythrocytes, 48 h. Potency, µM (top dose mostly 28.7 µM), actives largely listed as inhibitors. actives 5.9% (n = 310,000). AID 504832
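Luciferase-expressing P. falciparum in infected erythrocytes (2% hematocrit, 0.1% parasitemia final) in RPMI 1640/0.5% Albumax were exposed to compound for 48 hours at 37 C, 5% CO2; growth read as luminescence.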
Sm TGR inh = blocks Schistosoma mansoni thioredoxin glutathione reductase | actives 3% (n = 360,000) | Potency, µM (doses to about 114 µM), most hits filed as inhibitors | Q962Y6 | purified TGR, DTNB reduction, TNB absorbance 405 nm; also: nearly all actives have a fitted effect of over 60% in size
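First, TGR (20 nM dispensed) and NADPH were mixed with compound. Second, a 15 min room-temperature incubation followed. Third, further NADPH and then DTNB were added to start the reaction. Finally, TNB absorbance was monitored kinetically.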
HCMV inh = blocks human cytomegalovirus replication | HFF cells, HCMV-luciferase reporter, 72 h; active compounds read low | activity change, negative = inhibition, % at 57.5 µM | actives 4.5% (n = 410,000) | AID 1259415; in the data active = activity change below about -60%; inconclusive = no clear call, values can overlap the other calls; inactive = above about -39%
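After 16 h attachment at 37C, HFF cells received test compound and HCMV-luciferase (1 PFU/cell); reporter luminescence read 72 h later, data normalized against buffer-only and known inhibitor Salinomycin.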
Giardia growth = blocks growth of Giardia lamblia trophozoites; shares compounds with Giardia FBPA inh-1; Giardia lamblia trophozoite growth inhibition; Potency, µM (series often up to 57.5 µM), usual class: inhibitors; actives 5% (n = 1,500); AID 2785;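 also: trophozoites exposed to compound for 48 h at 37 °C; nearly all actives have a fitted effect of over 70% in size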
Mammal cell tox = toxic to mammalian cells in Giardia aldolase counter-screen | shares compounds with Giardia FBPA inh-1 | mammalian cell viability counter-screen, qHTS | Potency, µM (doses to about 57.5 µM), actives largely listed as inhibitors | actives 4% (n = 1,500);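 also: Chinese hamster ovary cells used as mammalian cytotoxicity surrogate; viability measured as cellular ATP by luminescence; compound exposure lasted 48 h before reading; nearly all actives have a fitted effect of over 60% in size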
Giardia FBPA inh-2 = confirmation of Giardia fructose-bisphosphate aldolase inhibitors; shares compounds with Giardia FBPA inh-1; purified Giardia aldolase enzyme activity, qHTS; Potency, µM (doses to about 57.5 µM), hits mostly inhibitors; actives 5% (n = 1,500); also: nearly all actives have a fitted effect of over 45% in size
Rabbit aldolase = rabbit FBP aldolase inhibition by Giardia aldolase hits; actives 4% (n = 1,500); Rabbit muscle FBPA enzyme inhibition, selectivity counter-screen; shares compounds with Giardia FBPA inh-1; Potency, µM (highest dose often 57.5 µM), most hits filed as inhibitors; also: nearly all actives have a fitted effect of over 60% in size
GAPDH coupling = counter-screen for Giardia aldolase inhibitors: GAPDH coupling enzyme; AID 2795; actives 6% (n = 1,500); GAPDH coupling enzyme counterscreen, biochemical, qHTS; shares compounds with Giardia FBPA inh-1; Potency, µM (series often up to 57.5 µM), actives largely listed as inhibitors; also: nearly all actives have a fitted effect of over 55% in size
A number is an active result; i = inactive; ? = inconclusive; nt = not tested or not shown; [ ] = dose if it differs, or a comment. This is a sample that favours compounds with a hit; in the whole collection about 14% have one here. Unless noted, calls follow the shape of the dose curve; as a rule, active = well fitted curve in the direction sought with a large enough effect; inconclusive = small, poorly fitted or top-dose-only effect, or another doubt; inactive = no such curve, though single readings can be large; an effect the other way counts as inactive or inconclusive.

SMILES | Pf growth 96h | Giardia FBPA inh-1 | Pf growth 48h | Sm TGR inh | HCMV inh | Giardia growth | Mammal cell tox | Giardia FBPA inh-2 | Rabbit aldolase | GAPDH coupling
O=C(NNC(=O)C12CC3CC(CC(C3)C1)C2)c1ccccn1 | 4.1µM | 18µM | 4.1µM | i | -107 | ? | 32µM | i | i | i
CCc1ccc(Cc2cnc(NC(=O)C3=NCCN3)s2)cc1 | i | 14µM | i | i | i | ? | i | i | i | i
N#Cc1ccc2c(c1)C[C@]1(CCCCN3C(=O)c4ccccc4C3=O)Oc3cc(-c4ccccc4)oc(=O)c3[C@H]2O1 | ? | i[12.9 µM] | ? | i[22.9 µM] | nt | nt | nt | nt | nt | nt
CCN(CC(=O)NCc1ccccc1Cl)CC(=O)Nc1c(F)cccc1F | i | 18µM | i | i | i | i | i | i | i | i
O=C(Nc1nnc(S(=O)(=O)N2CCOCC2)s1)c1ccc(F)cc1 | ? | 16µM | i | i | i | ? | i | ? | ? | 40µM
O=C(NCCN1CCOCC1)C1(C(F)(F)F)C/C(=C\CCO)CCCO1 (centres undefined) | nt | i | nt | nt | nt | nt | nt | nt | nt | nt
CC(=O)Nc1ccc(-c2ccc(NC(C)=O)cc2)cc1 | i | i | i | i | i | nt | nt | nt | nt | nt
CN1CCN(CC(=O)Nc2ccc(S(=O)(=O)N(C)C)cc2)CC1 | ? | 14µM | nt | i | i | ? | i | i | i | i
COc1cc(-c2nc(S(=O)(=O)c3ccc(C)cc3)c(N3CCOCC3)o2)cc(OC)c1OC | ? | 35µM | i | ? | i | ? | i | i | i | i
COc1cccc(/C=C/C(=O)Nc2ccc(OC)nc2)c1 | i | 22.3µM | i | i | -66.0 | ? | i | i | i | i
CN1C(=O)/C(=C/C=C/c2ccco2)C(=O)NC1=S | i | 15.8µM | i | ? | i | i | i | i | i | i
Cc1cccc(Nc2ccc(C(=O)N3CCOCC3)cn2)c1 | ? | i | i | i | i | nt | nt | nt | nt | nt
CCOC(=O)c1c(NC(=O)CN(C)C2CCN(C)CC2)sc(C(=O)Nc2ccccc2)c1C | ? | 20µM | ? | i | i | ? | i | i | i | i
CCN(CC)S(=O)(=O)c1cccc(C(=O)N/N=C/c2ccccn2)c1 | i | 17.7µM | ? | i | i | i | i | i | i | i
Cn1c(-c2cccnc2)cc2c(Nc3cccc(C(F)(F)F)c3)nccc21 | nt | nt | nt | nt | i | nt | nt | nt | nt | nt
O=C(O)c1cccnc1C(=O)O | i | 0.63µM | i | i | nt | i | i | i | i | i
c1ccc2[nH]c(SN3CCOCC3)nc2c1 | ? | 3.55µM | i | ? | nt | ? | i | i | i | ?
COc1cccc(NC(=O)NC(=O)c2c(C)cc(Cl)nc2Cl)c1 | i | i | ? | i | i | nt | nt | nt | nt | nt
Cn1nc(C(=O)N2CCC(C(N)=O)CC2)c2c1-c1ccccc1SC2 | i | i | i | i | i | nt | nt | nt | nt | nt
Cc1c(N=Nc2c(O)n(-c3ccc(Br)cc3)c(=O)[nH]c2=O)c(=O)n(-c2ccccc2)n1C | i | 16µM | i | 10µM | i | ? | i | i | i | i
COc1ccc(C(=O)COC(=O)c2cccc(-n3cnnn3)c2)c(OC)c1 | i | nt | i | i | i | nt | nt | nt | nt | nt
CCc1nc2c(OCc3ccc(C(F)(F)F)cc3)cccn2c1N(C)C(=O)c1ccco1 | nt | nt | nt | nt | i | nt | nt | nt | nt | nt
CSc1ncccc1C(=O)N1CCN(S(=O)(=O)c2cc(C)ccc2C)CC1 | i | nt | i | i | i | nt | nt | nt | nt | nt
O=C(CS(=O)(=O)Cc1ccccc1)c1ccccc1 | nt | nt | nt | nt | i | nt | nt | nt | nt | nt
O=C(Nc1nnc(-c2ccncc2)o1)c1cccc(N2C(=O)CCC2=O)c1 | i | 20µM | i | i | i | i[10.4 µM] | i | i | i | i
O=C(N/N=C/c1ccccn1)c1cc(C2CC2)[nH]n1 | i | 18µM | i | i | ? | ? | i | i | i | i

High-throughput results as filed in PubChem BioAssay.
